Experiment [1] can be described thus: binders of probe aFSTL3 on microarray, primary screen, stem cell growth factor project, biochemical, small-molecule microarray, fluorescence 635/667 (AID 1064).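 Also: measures binding of the biotinylated anti-FSTL3 antibody to printed compounds.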 The following applies: higher = more signal.
Experiment [2] in a line: binders from COS7 lysate, DM2A8 probe, primary screen, torsin A project, cell lysate, small-molecule microarray, fluorescence 635/667 (AID 1065). Conditions: higher = more signal, COS7 lysate expressing mutant human TOR1A.
Experiment [3] in a line: binders of probe aFGF2 on microarray, primary screen, stem cell growth factor project, biochemical, small-molecule microarray, fluorescence 635/667 (AID 1067).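 Also: measures binding of biotinylated aFGF2 protein to printed compounds on slides; z-score merges feature fluorescence and signal-to-noise across triplicate slides.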 The following applies: higher = more signal.
Experiment [4] is described as follows: binders of probe aFGF10 on microarray, primary screen, stem cell growth factor project, biochemical, small-molecule microarray, fluorescence 635/667 (AID 1071).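 Also: score merges 667 nm spot intensity and signal to noise from triplicate slides.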 Conditions: higher = more signal.
The target of experiment [5] is Neurogenic locus notch homolog protein 2 (Homo sapiens) (UniProt Q04721). Briefly: Notch2 binders on small-molecule microarrays, primary screen, biochemical, small-molecule microarray, 635 nm fluorescence, stem cell growth factors (AID 1073). Conditions: Notch2 binding, higher = more signal.
Neurogenic locus notch homolog protein 2 (Homo sapiens), sequence (Q04721 whole entry, looked up, canonical isoform): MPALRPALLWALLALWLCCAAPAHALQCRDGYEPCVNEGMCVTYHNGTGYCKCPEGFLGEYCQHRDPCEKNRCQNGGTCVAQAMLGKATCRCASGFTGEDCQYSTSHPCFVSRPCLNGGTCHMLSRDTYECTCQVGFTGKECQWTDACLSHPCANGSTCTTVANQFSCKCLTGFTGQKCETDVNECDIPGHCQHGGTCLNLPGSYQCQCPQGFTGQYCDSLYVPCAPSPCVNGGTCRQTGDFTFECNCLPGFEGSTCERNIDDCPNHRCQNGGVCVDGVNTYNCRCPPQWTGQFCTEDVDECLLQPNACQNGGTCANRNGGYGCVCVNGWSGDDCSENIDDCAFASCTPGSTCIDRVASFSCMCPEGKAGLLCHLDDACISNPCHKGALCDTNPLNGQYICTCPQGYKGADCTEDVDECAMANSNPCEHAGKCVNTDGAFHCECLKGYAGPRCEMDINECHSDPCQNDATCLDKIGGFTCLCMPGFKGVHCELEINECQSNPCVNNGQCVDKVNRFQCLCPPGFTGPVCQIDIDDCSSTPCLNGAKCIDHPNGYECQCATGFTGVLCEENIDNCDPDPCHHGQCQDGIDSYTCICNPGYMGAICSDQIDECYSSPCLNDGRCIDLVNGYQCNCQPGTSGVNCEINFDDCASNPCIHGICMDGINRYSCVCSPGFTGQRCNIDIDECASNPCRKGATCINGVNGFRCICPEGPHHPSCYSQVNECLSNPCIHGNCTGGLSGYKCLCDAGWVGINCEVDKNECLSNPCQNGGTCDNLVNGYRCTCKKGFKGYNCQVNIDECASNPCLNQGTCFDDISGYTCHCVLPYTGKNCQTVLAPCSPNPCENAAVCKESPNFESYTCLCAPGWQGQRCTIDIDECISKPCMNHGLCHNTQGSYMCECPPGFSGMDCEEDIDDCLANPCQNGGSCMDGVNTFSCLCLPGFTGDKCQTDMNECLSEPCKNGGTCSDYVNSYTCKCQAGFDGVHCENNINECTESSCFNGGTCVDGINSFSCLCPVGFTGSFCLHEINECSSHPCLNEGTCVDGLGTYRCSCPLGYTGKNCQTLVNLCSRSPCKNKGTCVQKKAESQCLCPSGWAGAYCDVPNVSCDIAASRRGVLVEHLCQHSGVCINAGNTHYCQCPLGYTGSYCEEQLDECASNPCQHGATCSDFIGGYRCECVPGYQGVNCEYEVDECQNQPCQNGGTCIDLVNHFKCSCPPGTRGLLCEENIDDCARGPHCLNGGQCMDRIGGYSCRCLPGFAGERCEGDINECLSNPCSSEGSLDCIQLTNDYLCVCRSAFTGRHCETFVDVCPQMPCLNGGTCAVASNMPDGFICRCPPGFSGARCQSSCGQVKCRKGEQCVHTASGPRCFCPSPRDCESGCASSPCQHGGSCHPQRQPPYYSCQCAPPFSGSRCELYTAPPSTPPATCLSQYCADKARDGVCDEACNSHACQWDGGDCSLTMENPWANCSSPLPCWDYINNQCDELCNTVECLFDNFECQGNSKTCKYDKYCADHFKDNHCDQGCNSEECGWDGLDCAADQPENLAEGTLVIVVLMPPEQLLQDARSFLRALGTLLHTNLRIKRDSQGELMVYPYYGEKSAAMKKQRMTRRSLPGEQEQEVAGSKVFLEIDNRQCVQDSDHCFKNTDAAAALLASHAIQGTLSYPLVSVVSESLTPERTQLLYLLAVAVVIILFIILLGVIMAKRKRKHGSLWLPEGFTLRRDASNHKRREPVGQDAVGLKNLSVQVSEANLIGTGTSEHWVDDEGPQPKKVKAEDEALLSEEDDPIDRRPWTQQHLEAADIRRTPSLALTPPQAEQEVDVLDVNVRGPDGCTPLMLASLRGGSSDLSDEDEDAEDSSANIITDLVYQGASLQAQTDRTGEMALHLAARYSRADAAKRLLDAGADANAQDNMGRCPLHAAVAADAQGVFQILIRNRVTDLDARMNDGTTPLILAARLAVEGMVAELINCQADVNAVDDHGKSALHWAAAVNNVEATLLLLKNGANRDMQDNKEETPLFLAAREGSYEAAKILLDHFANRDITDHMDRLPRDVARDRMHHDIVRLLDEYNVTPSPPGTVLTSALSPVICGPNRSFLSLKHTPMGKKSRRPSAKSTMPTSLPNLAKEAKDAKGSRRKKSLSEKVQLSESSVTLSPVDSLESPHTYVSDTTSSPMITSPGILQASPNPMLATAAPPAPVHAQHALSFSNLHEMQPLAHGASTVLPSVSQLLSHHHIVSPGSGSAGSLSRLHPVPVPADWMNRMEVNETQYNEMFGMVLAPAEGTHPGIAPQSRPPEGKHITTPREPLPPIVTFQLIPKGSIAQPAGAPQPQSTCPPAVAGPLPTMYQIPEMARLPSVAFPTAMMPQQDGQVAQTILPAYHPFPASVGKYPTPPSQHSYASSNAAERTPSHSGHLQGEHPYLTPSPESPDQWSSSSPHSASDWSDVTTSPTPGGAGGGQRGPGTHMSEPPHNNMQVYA
For experiment [6], the target named is Pro-neuregulin-1, membrane-bound isoform (Homo sapiens) (UniProt Q02297). As to the kind of experiment: NRG1 binders on small-molecule microarrays, primary screen, psychiatric disease protein project, biochemical, small-molecule microarray, fluorescence 635/667 (AID 1075).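 Also: score combines 667 nm spot fluorescence with signal to noise.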 Conditions: NRG1 binding, 635 nm fluorescence, higher = more signal.
Pro-neuregulin-1, membrane-bound isoform (Homo sapiens), sequence (Q02297 whole entry, looked up, the tested form may be a part, canonical isoform): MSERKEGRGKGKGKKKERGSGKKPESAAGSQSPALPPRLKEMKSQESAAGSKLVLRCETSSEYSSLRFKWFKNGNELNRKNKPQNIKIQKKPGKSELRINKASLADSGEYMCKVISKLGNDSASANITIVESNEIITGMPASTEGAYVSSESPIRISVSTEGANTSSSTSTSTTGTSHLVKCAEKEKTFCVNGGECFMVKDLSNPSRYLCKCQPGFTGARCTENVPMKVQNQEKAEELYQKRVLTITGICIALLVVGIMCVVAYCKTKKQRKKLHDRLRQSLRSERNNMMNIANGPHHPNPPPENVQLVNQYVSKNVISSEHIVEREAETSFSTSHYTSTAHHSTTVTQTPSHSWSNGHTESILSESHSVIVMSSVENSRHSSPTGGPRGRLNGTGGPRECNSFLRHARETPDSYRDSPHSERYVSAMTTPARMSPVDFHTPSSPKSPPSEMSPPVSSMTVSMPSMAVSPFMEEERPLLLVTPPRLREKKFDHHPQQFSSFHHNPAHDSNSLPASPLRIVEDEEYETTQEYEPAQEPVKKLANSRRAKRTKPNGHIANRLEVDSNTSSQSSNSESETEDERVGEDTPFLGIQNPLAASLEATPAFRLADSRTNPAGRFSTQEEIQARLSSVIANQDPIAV
The subject of experiment [7] is Neuregulin-1 EGF-like domain. Briefly: binders of neuregulin-1 EGF-like domain, primary screen, biochemical, small-molecule microarray, 635 nm fluorescence (AID 1081).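 Also: binding of the protein to compounds printed on small-molecule microarray slides.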 The following applies: small-molecule microarray binding, higher = more signal.
Experiment [8] can be described thus: FRG1 promoter luciferase signal modulators, primary screen, FRG1 inhibition for FSHD, cell-based, C2C12 myotubes, firefly/Renilla luciferase, luminescence (AID 1084). The following applies: higher = more signal, called active from +8 up or from −8 down.
Experiment [9] in a line: binders of probe aFST on microarray, primary screen, stem cell growth factor project, biochemical, small-molecule microarray, fluorescence 635/667 (AID 1086).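 Also: score merges 667 nm fluorescence with signal-to-noise of each printed compound spot.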 The following applies: higher = more signal.
The nature of experiment [10]: binders of probe aHhip on microarray, primary screen, stem cell growth factor project, biochemical, small-molecule microarray, fluorescence 635/667 (AID 1087).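 Also: score merges spot fluorescence at 667nm with spot signal to noise ratio.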 The following applies: higher = more signal.
Experiment [11] concerns PRMT1 (protein arginine N-methyltransferase 1). Briefly: PRMT1 binders on small-molecule microarrays, primary screen, biochemical, small-molecule microarray, 635 nm fluorescence (AID 1088).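 Also: binding of Prmt1 protein to compounds spotted on small-molecule microarray slides.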 Conditions: small-molecule microarray binding, higher = more signal.
Experiment [12] in a line: yeast growth modulation, basal conditions, primary screen, YJM789 clinical isolate, OD600, 24 h (AID 1089).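 Also: growth of clinical yeast isolate S. cerevisiae YJM 789 seeded 1000 cells per well; test concentration not given here.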 The following applies: S. cerevisiae YJM789 growth, higher = more signal, called active from +8 up or from −8 down.
Experiment [13] is described as follows: fission yeast growth modulation, primary screen, strain 972, OD600, 24 h, no modulator (AID 1090).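 Also: basal condition with compound alone and no growth modifier present; test concentration not given here.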 The following applies: S. pombe 972 growth, higher = more signal, called active from +8 up or from −8 down.
Experiment [14] can be described thus: S. cerevisiae growth modulation with rapamycin, primary screen, strain BY4716, OD600, 96 h (AID 1091). Also: test concentration not given here. The following applies: higher = more signal, called active from +8 up or from −8 down.
For experiment [15], the target named is Torsin-1A-interacting protein 2 (Homo sapiens) (UniProt Q8NFQ8). As to the kind of experiment: LULL1 binders on small-molecule microarray, primary screen, cell lysate, human LULL1 lysate, 635/667 nm fluorescence (AID 1092).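 Also: probe is lysate of COS7 cells overexpressing human LULL1; score merges per-feature 667 nm fluorescence with signal-to-noise.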 Conditions: hLULL1 lysate binding, 635 nm fluorescence, higher = more signal.
Torsin-1A-interacting protein 2 (Homo sapiens), sequence (Q8NFQ8 whole entry, looked up): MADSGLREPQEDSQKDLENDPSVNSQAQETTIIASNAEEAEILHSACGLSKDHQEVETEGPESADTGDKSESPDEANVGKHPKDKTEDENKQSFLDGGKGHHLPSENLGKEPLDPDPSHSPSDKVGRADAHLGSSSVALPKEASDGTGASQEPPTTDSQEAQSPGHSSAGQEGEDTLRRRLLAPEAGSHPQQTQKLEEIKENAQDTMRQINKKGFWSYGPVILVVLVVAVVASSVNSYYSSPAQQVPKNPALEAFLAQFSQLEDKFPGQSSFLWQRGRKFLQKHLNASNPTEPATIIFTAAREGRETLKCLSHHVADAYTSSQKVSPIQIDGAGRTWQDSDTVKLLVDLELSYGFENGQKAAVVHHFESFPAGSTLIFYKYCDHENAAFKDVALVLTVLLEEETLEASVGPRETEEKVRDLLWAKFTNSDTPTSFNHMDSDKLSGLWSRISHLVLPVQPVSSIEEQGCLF
Experiment [16] is described as follows: E. coli growth modulation, two-sided OD650, primary screen, E. coli filamentation project, strain DRC41, 24 h (AID 1093).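 Also: MC1000 strain lacking acrAB efflux and sulA so SOS filamentation is blocked; test concentration not given here.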 Conditions: OD650, 24 h, higher = more signal, called active from +8 up or from −8 down.
Experiment [17] can be described thus: small-molecule microarray binders of probe aLefty2, primary screen, biochemical, biotinylated probe, 635/667 nm fluorescence (AID 1094).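 Also: score merges spot fluorescence near 667 nm with spot signal-to-noise ratio.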 The following applies: higher = more signal.
The test system of experiment [18] is Noggin (protein binding on small-molecule microarray). As to the kind of experiment: Noggin binders on small-molecule microarray, primary screen, biochemical, 635/667 nm fluorescence (AID 1095).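 Also: score merges 667 nm feature fluorescence with signal to noise over triplicate slides.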 The following applies: 635 nm fluorescence, higher = more signal.
Experiment [19] has as its target Neurogenic locus notch homolog protein 3 (Homo sapiens) (UniProt Q9UM47). Briefly: NOTCH3 binders on small-molecule microarray, primary screen, biochemical, 635/667 nm fluorescence (AID 1096). The following applies: NOTCH3 binding, 635 nm fluorescence, higher = more signal.
The nature of experiment [20]: small-molecule microarray binders of probe aEGFR, primary screen, biochemical, biotinylated probe, 635/667 nm fluorescence (AID 1097).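 Also: probe is a biotinylated anti-EGFR antibody binding compounds printed on slides; score combines fluorescence near 667 nm and signal to noise of each spot.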 Conditions: higher = more signal.

Active and inactive are the calls of the source.

For `COc1ccc([Si](C)(C)[C@H]2[C@H](CCO)O[C@@]3(C(=O)N(Cc4cccc(N5C(=O)c6ccccc6Oc6ccccc65)c4)c4ccccc43)[C@@H]2C)cc1`, the composite z-score is 0.115 in experiment [1]; -0.672 in experiment [2]; -0.0645 in experiment [3]; 0.462 in experiment [4]; 0.139 in [5]; 0.962 in [6]. Further, the composite z-score in experiment [7] was 1.02; in experiment [9], -0.278; in experiment [10] it was -0.132; in experiment [11], 0.891; in experiment [15], 1.51; in experiment [17], -0.118. Further, the figures for the composite z-score in experiment [18], in [19] and in experiment [20] were -0.202, 0.451 and -0.108, respectively. The z-score in experiment [8] is -1.19 (inactive); in experiment [12] it was 2.14 (inactive); in [13], -0.506 (inactive); in experiment [14], 23.1 (active); in experiment [16], 1.03 (inactive).
Turning to `COc1ccc([Si](C)(C)[C@@H]2[C@@H](CC(=O)N3CCC[C@H]3CO)O[C@]3(C(=O)N(Cc4ccc(N5CCOC5=O)cc4)c4ccccc43)[C@H]2C)cc1`, the composite z-score was -0.29 in experiment [1]; 0.59 in [2]; -0.155 in [3]; -0.0087 in [4]; 0.01 in experiment [5]; 0.717 in experiment [6]. Besides, the composite z-score is 1.01 in experiment [7]; 0.138 in experiment [9]; -0.0994 in [10]; 1.45 in experiment [11]; 2.72 in experiment [15]; -0.242 in experiment [17]. For the same compound, the composite z-score in [18] is 1.46; in [19], 0.912; in [20], -0.188. The z-score in experiment [8] is -2.49 (inactive); in experiment [12], -3.35 (inactive); in experiment [13] it was -1.13 (inactive); in experiment [14], -0.356 (inactive); in experiment [16], 0.985 (inactive).
For the compound `C=CC[C@@]1(C(=O)OC)N=C(c2ccc(OCCCO)cc2)O[C@@H]1c1ccccc1N=[N+]=[N-]`, the composite z-score in [1] was 0.172; in experiment [2], -0.0701; in experiment [3], 0.0555; in experiment [4], 0.256; in [5], 1.47; in [6], 1.49. Also, the composite z-score in experiment [7] was found to be 1.44; in [9] it was 0.587; in experiment [10], 0.154; in experiment [11] it was 1.54; in [15] it was 3.05; in experiment [17], 0.346. Besides, the composite z-score was 1.14 in experiment [18], 1.07 in [19] and 0.118 in experiment [20]. Also, the z-score in experiment [8] was 1.54 (inactive); in [12], -0.777 (inactive); in [13], -0.713 (inactive); in experiment [14] it was 1.35 (inactive); in experiment [16] it was 0.643 (inactive).
Turning to `O=C1O[C@H](Cc2ccccc2)[C@@H]2[C@H]3C=CCCC=C3CN2[C@H]1Cc1ccc(O)cc1`, the composite z-score was -0.117 in experiment [1]; -0.0933 in [2]; -0.0692 in [3]; -0.026 in experiment [4]; -0.562 in experiment [5]; -0.465 in experiment [6]. Moreover, the composite z-score is 0.0706 in experiment [7]; 0.142 in experiment [9]; 0.0976 in experiment [10]; -1.14 in [11]; -0.145 in experiment [15]; -0.0591 in [17]. For the same compound, the composite z-score is -0.0371 in experiment [18], -0.268 in [19] and -0.0958 in experiment [20]. The z-score was 0.0201 (inactive) in experiment [8]; -0.055 (inactive) in experiment [12]; -1.54 (inactive) in experiment [13]; -0.621 (inactive) in [14]; 0.222 (inactive) in experiment [16].
Take `COc1ccc(CCNC(=O)[C@@H]2c3ccccc3C(=O)N(Cc3ccccc3OC)[C@H]2c2ccc(CO)cc2)cc1`: the composite z-score in experiment [1] was -0.26; in [2] it was 0.678; in [3], 0.0021; in experiment [4], 0.131; in experiment [5], 1.03; in experiment [6], 1.29. The composite z-score in experiment [7] was 1.31; in experiment [9], 0.428; in [10] it was -0.266; in [11], 1.53; in experiment [15] it was 2.62; in experiment [17], -0.172. Besides, the composite z-score was 0.0564 in experiment [18], 0.852 in [19] and -0.105 in experiment [20]. The z-score is -2.5 (inactive) in experiment [8]; -1.23 (inactive) in [12]; 0.294 (inactive) in experiment [13]; -0.323 (inactive) in experiment [14]; -0.1 (inactive) in experiment [16].

These data come from PubChem BioAssay.
